14-3-3 Bad PPI: disrupts binding of bovine 14-3-3 zeta to phospho-Bad peptide; P63103; TR-FRET 14-3-3zeta/Dy647-pBad peptide displacement, 1 h; inhibition, % at 21.7 µM; 220,000 tested, 0.71% active;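 active = inhibition above about 70%, limit read from the data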
Mcl1-Bid inh: disrupts binding of human Mcl-1 to Bid peptide; 220,000 tested, 0.97% active; TR-FRET Mcl-1/Bid-Dy647 peptide binding, 1536-well; inhibition, % at 21.7 µM; AID 1021;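 active = compounds that cut the binding signal by more than half at the single screening dose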;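 note: His-tagged Mcl-1 with europium anti-His antibody binding Bid BH3 peptide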
eIF4E-4G inh: blocks eIF4E binding to eIF4G. inhibition, % at 21.7 µM. P63073+Q04637. TR-FRET eIF4E-eIF4GI(517-606) binding, 2 h. 220,000 tested, 0.37% active. AID 782
Target sequence (P63073 whole entry, looked up): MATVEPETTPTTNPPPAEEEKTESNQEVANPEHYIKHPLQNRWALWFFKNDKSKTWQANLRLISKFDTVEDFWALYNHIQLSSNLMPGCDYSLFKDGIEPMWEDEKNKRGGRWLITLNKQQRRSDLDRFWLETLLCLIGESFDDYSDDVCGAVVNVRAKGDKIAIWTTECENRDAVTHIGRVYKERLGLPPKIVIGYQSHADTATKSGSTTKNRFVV
Target sequence (Q04637 whole entry, looked up): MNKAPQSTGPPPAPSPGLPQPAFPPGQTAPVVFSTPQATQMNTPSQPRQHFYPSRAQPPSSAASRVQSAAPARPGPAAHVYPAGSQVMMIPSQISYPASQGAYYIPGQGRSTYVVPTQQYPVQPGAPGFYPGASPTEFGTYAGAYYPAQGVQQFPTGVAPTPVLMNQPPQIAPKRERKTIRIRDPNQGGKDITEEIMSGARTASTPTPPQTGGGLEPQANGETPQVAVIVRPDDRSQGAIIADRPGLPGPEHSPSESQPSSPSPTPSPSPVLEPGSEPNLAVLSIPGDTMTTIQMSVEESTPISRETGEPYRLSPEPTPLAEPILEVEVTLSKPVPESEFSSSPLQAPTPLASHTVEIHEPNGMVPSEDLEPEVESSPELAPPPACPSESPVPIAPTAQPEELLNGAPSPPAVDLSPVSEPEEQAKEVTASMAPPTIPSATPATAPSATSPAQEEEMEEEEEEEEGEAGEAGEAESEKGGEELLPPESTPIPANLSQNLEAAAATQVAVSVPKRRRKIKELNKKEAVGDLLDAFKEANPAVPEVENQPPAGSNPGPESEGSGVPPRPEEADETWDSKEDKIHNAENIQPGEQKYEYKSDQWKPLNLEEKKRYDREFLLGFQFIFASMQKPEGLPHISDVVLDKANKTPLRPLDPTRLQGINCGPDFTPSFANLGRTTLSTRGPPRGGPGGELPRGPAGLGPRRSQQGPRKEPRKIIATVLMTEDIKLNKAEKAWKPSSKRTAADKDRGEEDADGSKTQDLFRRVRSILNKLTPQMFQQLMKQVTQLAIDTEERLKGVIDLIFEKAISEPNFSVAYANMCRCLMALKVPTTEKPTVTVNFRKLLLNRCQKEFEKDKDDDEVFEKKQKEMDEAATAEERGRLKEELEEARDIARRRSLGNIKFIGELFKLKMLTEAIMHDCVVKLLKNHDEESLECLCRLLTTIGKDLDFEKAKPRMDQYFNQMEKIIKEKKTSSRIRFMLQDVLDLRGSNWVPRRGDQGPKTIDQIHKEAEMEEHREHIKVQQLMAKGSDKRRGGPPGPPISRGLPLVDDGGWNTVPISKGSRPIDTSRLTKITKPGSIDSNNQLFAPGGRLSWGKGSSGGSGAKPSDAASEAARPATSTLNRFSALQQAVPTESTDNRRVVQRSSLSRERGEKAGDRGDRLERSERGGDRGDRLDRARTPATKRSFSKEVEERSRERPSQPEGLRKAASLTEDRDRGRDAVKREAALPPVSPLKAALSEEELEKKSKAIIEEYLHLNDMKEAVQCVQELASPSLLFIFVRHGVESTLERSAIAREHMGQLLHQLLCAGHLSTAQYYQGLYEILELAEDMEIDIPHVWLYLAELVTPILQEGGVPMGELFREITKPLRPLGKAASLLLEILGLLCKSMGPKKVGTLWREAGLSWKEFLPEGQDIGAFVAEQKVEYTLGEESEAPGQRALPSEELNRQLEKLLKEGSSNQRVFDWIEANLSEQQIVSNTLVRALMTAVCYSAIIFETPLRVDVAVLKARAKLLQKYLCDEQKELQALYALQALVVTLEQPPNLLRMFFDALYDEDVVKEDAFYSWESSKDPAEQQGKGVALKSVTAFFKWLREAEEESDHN
Mcl1-Noxa inh: disrupts binding of human Mcl-1 to Noxa peptide; 220,000 tested, 1.5% active; TR-FRET Mcl-1/Noxa peptide binding, 2 h; AID 1022; inhibition, % at 21.7 µM; Q07820;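 active = compounds that cut the protein-peptide binding signal by more than 50% relative to plate controls in a single-dose test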;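 note: His-tagged Mcl-1 with rhodamine Noxa BH3 peptide and terbium anti-His antibody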
p47phox inh: inhibitors of human p47phox binding. P14598. p47phox/p22phox peptide binding, fluorescence polarization, 2 h. inhibition, % at 24.7 µM. 220,000 tested, 0.53% active. AID 1274
Bim-Mcl-1: inhibitors of Bim-Mcl-1 interaction, human. AID 1009. 190,000 tested, 0.1% active. Q07820. Bead-based flow cytometry, Bim peptide-Mcl-1 binding. inhibition, % at 10 µM; in the data active = inhibition above about 40%
A number is an active result; 0 = inactive; - = no result given; + = active, no number; ! = not confirmed by another sample; [ ] = dose if it differs, or a comment. Only some compounds are listed: those with a hit (about 3.3% of all), similar ones and a draw of the others.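 Rule for the calls, unless noted: active = inhibition above about 30% (limit read from the data); inactive = the rest.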

SMILES	14-3-3 Bad PPI	Mcl1-Bid inh	eIF4E-4G inh	Mcl1-Noxa inh	p47phox inh	Bim-Mcl-1
COC(=O)c1c(NC(=S)Nc2ccc(CC(=O)O)cc2)sc(C)c1C	0	0	0	72	0	0
CC(=O)Nc1ccc(C(=O)/C=C/c2ccco2)cc1	0	0	0	60.9	0	0
c1ccc(-c2ccc3c(c2)NCCN3)cc1	0	0	0	0	0	-
COc1ccc(-c2nn3cnnc3s2)cc1OC	0	52.9	0	0	0	0
O=C(O)c1ccc2c(=O)n3cc(C(=O)c4ccccc4O)cc(Cl)c3nc2c1	0	0	0	60.4	0	-
COc1ccccc1Cc1nc2ccccc2n1S(=O)(=O)c1ccc(Cl)cc1	0	59	0	0	0	0
CC(NC(=O)CCSc1nc(-c2ccc3c(c2)OCO3)cc(C(F)(F)F)n1)c1ccccc1 (centres undefined)	0	0	0	0	0	0
O=C(O)c1ccccc1NS(=O)(=O)c1ccccc1C(F)(F)F	0	0	0	53	0	0
C#CCOCCOCCOCCNc1nc(N2CCOCC2)nc(N2CCN(C(=O)Cn3cc(CCCN=C(N)N)nn3)CC2)n1	0	0	0	0	0	0
COc1ccc2oc(=O)c(-c3csc(Nc4ccc(O)cc4)n3)cc2c1	0	0	0	73	0	0
O=C(COc1cccnc1[N+](=O)[O-])c1ccc(Cl)s1	0	80	0	82	0	-
Cc1nn(-c2ccc(Cl)c(Cl)c2)c(C)c1C(=O)O	0	0	0	0	0	54
COc1ccc2nc(SCC(=O)N3CCN(c4ccc(F)cc4)CC3)c(C#N)cc2c1	0	0	0	0	0	0
COc1ccc(Cl)cc1N(CC(=O)NC1CC1)S(=O)(=O)c1ccc(C)c([N+](=O)[O-])c1	0	0	0	0	0	0
O=C(NNC(=O)C12CC3CC(CC(C3)C1)C2)c1ccco1	0	0	0	0	0	88
O=C1NCCN1C(=O)N(c1ccccc1)c1ccccc1	0	0	0	0	0	56
COc1ccc2oc(=O)c(-c3nnc(NCc4ccco4)s3)cc2c1	0	65	0	0	0	0
Cc1cc(C(=O)COC(=O)c2ccccc2Br)c(C)n1CC1CCCO1 (centres undefined)	0	0	0	0	0	-
CCOc1ccccc1Nc1ccnc2cc(Cl)ccc12	0	0	0	0	0	0
CN1CCN(CCCNC(=O)c2ccc(/C=C3/Sc4ccccc4N(Cc4cccc(Cl)c4)C3=O)cc2)CC1	77.3	0	0	0	78.1	0
CC(C)(C)c1ccc(C(=O)Nc2ccc(CN3CCS(=O)(=O)CC3)cc2)cc1	0	0	0	0	0	-
C/C=C(\C)C(=O)Nc1cccc(C2=NOC3(C2)C[C@@H](C(N)=O)N(C(=O)c2ccccc2C(=O)c2ccccc2)C3)c1 (some centres undefined)	0	0	0	0	0	-
CNc1sc(C(=O)c2ccccc2F)c(N)c1-c1nc2ccccc2s1	0	0	0	86	0	0
COc1ccc(CNC(=O)Cn2nc(C(F)(F)F)c3c2CCC3)cc1	0	0	0	0	0	0
Cc1cc(C)cc(-n2c(SCC(=O)NCc3ccc4c(c3)OCO4)nc3ccccc3c2=O)c1	0	0	0	0	0	0
SMILES	14-3-3 Bad PPI	Mcl1-Bid inh	eIF4E-4G inh	Mcl1-Noxa inh	p47phox inh	Bim-Mcl-1
Cc1cccc(OCc2nc(-c3cccnc3)no2)c1	0	0	0	0	0	0
CC(C)N1C(=O)/C(=C\c2nc3ccccc3c(=O)[nH]2)c2ccccc21	0	69.9	0	55.4	0	0
[O-]/C(=C(\C(=S)Nc1cccc2ccccc12)[n+]1ccccc1)c1cccs1	84.4	0	0	0	0	0
O=C(NC(=O)c1ccc(Cl)cc1)Nc1ccc(-c2cnco2)cc1	78.3	0	0	0	0	-
CCOC(=O)C1CCCN(c2c(Nc3ccc(C)c(C)c3)c(=O)c2=O)C1 (centres undefined)	0	0	0	0	0	0
O=C1c2cccc3cccc(c23)C(=O)N1c1ccc2ncccc2c1	73.8	0	0	0	34.5	0
CCOc1cccc2cc(-c3cn4cc(C)ccc4n3)c(=O)oc12	0	80	0	0	0	0
Cn1c(=O)c2c(nc(SCC(=O)c3ccccc3F)n2C)n(C)c1=O	0	0	0	0	0	0
CC1CCN(S(=O)(=O)c2cccc(C(=O)Nc3ccccn3)c2)CC1	0	79	0	0	0	0
CC1=C(C(=O)OCC(Br)(Br)Br)C(c2ccc(Br)cc2)NC(=O)N1CCCC(=O)O (centres undefined)	0	0	0	0	0	0
N#C/C(=C\c1ccc(/C=C(/C#N)c2nn(CCO)c(N)c2C#N)cc1)c1nn(CCO)c(N)c1C#N	0	62	0	58	0	0
CCCCc1nc2cc(Cl)ccc2o1	0	0	0	0	0	0
O=C(COc1ccc(/C=N/NC(=O)c2cc3ccccc3o2)cc1Br)Nc1ccccc1	86[fluorescence artefact?]	82	0	0	38	0
COc1ccc(CN2C(=O)Cc3c2nc(N)c2c(N)nc(N4CCCCC4)c(C#N)c32)cc1	0	0	0	58.0	0	0
COc1ccc(NC2=NCC(=O)N2Cc2cccs2)cc1	75	0	43	0	0	0
O=c1ccc2cc3c([nH]c4ccc(Br)cc43)oc-2c1O	0	0	0	94	0	0
O=C(N/N=C/c1cccc([N+](=O)[O-])c1)c1cc2c(ccc3ccccc32)o1	0	82	0	0	0	0
CC(=O)N(Cc1ccco1)c1nc(C(=O)Nc2ccc(Cl)cc2)c(C)s1	0	0	0	0	0	0
CCN1CCN(c2nc(Nc3ccc(NC(C)=O)cc3)nc(Nc3ccc(NC(C)=O)cc3)n2)CC1	0	0	0	0	0	-
COC(=O)c1cc(NS(=O)(=O)c2ccc(C(C)C)cc2)ccc1N1CCOCC1	0	0	0	0	0	-
CCCCCCC(=O)N/N=C(\C)Cc1ccccc1	0	0	0	70	0	0
COc1ccccc1N1CCN(C2CCN(C(=O)c3cc(OC)c(OC)c(OC)c3)CC2)CC1	79	0	0	0	0	0
NC1CCCCC1N=Cc1c(O)n(CCc2ccc(F)cc2)c(=O)[nH]c1=O (centres undefined)	-	-	-	-	-	0
C#CCOCCOCCOCCNc1nc(N2CCN(C(=O)[C@H]([C@@H](C)CC)n3cc(CCCN=C(N)N)nn3)CC2)nc(N2CCN(C(=O)[C@H]([C@@H](C)CC)n3cc(CCCN=C(N)N)nn3)CC2)n1	77.4	62.1	0	0	0	0
CC1=C(C(=O)Nc2ccc(Cl)cc2)C(c2ccncc2)C(C#N)=C(SCC(N)=O)N1 (centres undefined)	0	0	0	0	0	0
SMILES	14-3-3 Bad PPI	Mcl1-Bid inh	eIF4E-4G inh	Mcl1-Noxa inh	p47phox inh	Bim-Mcl-1
Cc1ccc(N=Cc2cc(Cc3ccccc3Cl)cc([N+](=O)[O-])c2O)c(O)c1	0	0	0	0	0	0
C#CCCCCCCC#CCN(C)C	0	55	0	0	0	0
O=C(N/N=C/c1cccc(OC(=O)N2CCOCC2)c1)c1cccs1	0	0	0	0	0	0
COc1ccccc1CN(C(=O)CCl)C(C(=O)NC1CCCCC1)c1ccncc1 (centres undefined)	0	0	0	0	43	0
COc1cc(/C=N/NC(=O)Cc2csc(N3CCOCC3)n2)cc(OC)c1O	0	0	0	58	0	0
CCC1=NN2C(=N)/C(=C\c3ccc(OCc4cc(=O)n5nc(CC)sc5n4)c(OC)c3)C(=O)N=C2S1	0	0	0	93.8	0	0
O=C(NCc1ccncc1)/C(=C/c1cccc([N+](=O)[O-])c1)NC(=O)c1ccccc1	0	0	0	0	0	-
O=C(Nc1cccc(S(=O)(=O)NC2=NCCCCC2)c1)c1cccnc1Cl	0	0	0	0	0	-
O=C1CC(=O)N(Cc2ccco2)C(=S)N1	0	0	0	0	0	0
